Assay results: PubChem BioAssay (NCATS)
Results filed as inconclusive are left out. Active and inactive are the calls of the source. Calls follow the shape of the dose curve; as a rule, active = well fitted curve in the direction sought with a large enough effect; inconclusive = small, poorly fitted or top-dose-only effect, or another doubt; inactive = no such curve, though single readings can be large; an effect the other way counts as inactive or inconclusive.

What was measured:
[1] = Quantitative High-Throughput drug screen in 47 multiple myeloma cell lines against the NCATS MIPE library collection: KMS12PE_JCRB cell viability assay (AID 1918972); also: nearly all actives have a fitted effect of over 30% in size;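 as to viability: 100% = DMSO only wells and 0% = wells with media alone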
Procedure, shortened: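 Viability readout: CellTiter-Glo luminescence following 5 min room-temperature incubation with reagent. Prior exposure: 48 h, 37C, humidified 5% CO2, 500 cells per well.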

[2] = Quantitative High-Throughput drug screen in 47 multiple myeloma cell lines against the NCATS MIPE library collection: MMM1_PLB cell viability assay (AID 1918976); also: nearly all actives have a fitted effect of over 35% in size
Procedure, shortened: (§1)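 Cells were exposed to library compounds for 48 hours, after which ATP was measured by CellTiter-Glo. Signal was taken as median relative luminescence units.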

[3] = Quantitative High-Throughput drug screen in 47 multiple myeloma cell lines against the NCATS MIPE library collection: MOLP8_DSMZ cell viability assay (AID 1918977); also: nearly all actives have a fitted effect of over 45% in size;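 as to viability (% of control): 100% = DMSO-only wells and 0% = media-only wells without cells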
Procedure, shortened: as §1

[4] = Quantitative High-Throughput drug screen in 47 multiple myeloma cell lines against the NCATS MIPE library collection: MM1S_ATCC cell viability assay (AID 1918980); also: nearly all actives have a fitted effect of over 45% in size;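 as to viability (% of control): 100% = wells with DMSO only and 0% = wells with media only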
Procedure, shortened: as §1

[5] = Quantitative High-Throughput drug screen in 47 multiple myeloma cell lines against the NCATS MIPE library collection: KMS28PE_JCRB cell viability assay (AID 1918983); also: nearly all actives have a fitted effect of over 35% in size
Procedure, shortened: as §1

[6] = Quantitative High-Throughput drug screen in 47 multiple myeloma cell lines against the NCATS MIPE library collection: OPM1_PLB cell viability assay (AID 1918989); also: nearly all actives have a fitted effect of over 40% in size;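 as to viability (% of control): 100% = DMSO-only wells and 0% = media-only wells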
Procedure, shortened: as §1

[7] = Quantitative High-Throughput drug screen in 47 multiple myeloma cell lines against the NCATS MIPE library collection: U266_ATCC cell viability assay (AID 1919864); also: nearly all actives have a fitted effect of over 35% in size
Procedure, shortened: as §1

[8] = Quantitative High-Throughput drug screen in 47 multiple myeloma cell lines against the NCATS MIPE library collection: XG6_PLB cell viability assay (AID 1919865); also: nearly all actives have a fitted effect of over 40% in size;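 as to viability (% of control): 100% = DMSO-only wells and 0% = media-only wells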
Procedure, shortened: as §1

[9] = Quantitative High-Throughput drug screen in 47 multiple myeloma cell lines against the NCATS MIPE library collection: NCIH929_DSMZ cell viability assay (AID 1918978); also: nearly all actives have a fitted effect of over 35% in size
Procedure, shortened: as §1

[10] = Quantitative High-Throughput drug screen in 47 multiple myeloma cell lines against the NCATS MIPE library collection: OCIMY1_PLB cell viability assay (AID 1918979); also: nearly all actives have a fitted effect of over 35% in size;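 as to viability: 100% = DMSO-only wells and 0% = cell-free media-only wells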
Procedure, shortened: as §1

[11] = Quantitative High-Throughput drug screen in 47 multiple myeloma cell lines against the NCATS MIPE library collection: MM1R_ATCC cell viability assay (AID 1918981); also: nearly all actives have a fitted effect of over 35% in size
Procedure, shortened: as §1

[12] = Quantitative High-Throughput drug screen in 47 multiple myeloma cell lines against the NCATS MIPE library collection: LP1_DSMZ cell viability assay (AID 1918982); also: nearly all actives have a fitted effect of over 35% in size
Procedure, shortened: as §1

[13] = Quantitative High-Throughput drug screen in 47 multiple myeloma cell lines against the NCATS MIPE library collection: KMS34_JCRB cell viability assay (AID 1918985); also: nearly all actives have a fitted effect of over 40% in size
Procedure, shortened: as §1

[14] = Quantitative High-Throughput drug screen in 47 multiple myeloma cell lines against the NCATS MIPE library collection: OCIMY7_PLB cell viability assay (AID 1918987); details: OCI-MY7 myeloma viability, CellTiter-Glo ATP, 48 h; viability (% of DMSO): at 45.8 µM (top of the series); also: nearly all actives have a fitted effect of over 65% in size
Procedure, shortened: as §1

[15] = Quantitative High-Throughput drug screen in 47 multiple myeloma cell lines against the NCATS MIPE library collection: OCIMY5_PLB cell viability assay (AID 1918988); also: nearly all actives have a fitted effect of over 65% in size
Procedure, shortened: as §1

[16] = Quantitative High-Throughput drug screen in 47 multiple myeloma cell lines against the NCATS MIPE library collection: SKMM1_PLB cell viability assay (AID 1919863); details: SKMM1 myeloma viability, CellTiter-Glo ATP, 48 h; viability: active compounds read low; also: nearly all actives have a fitted effect of over 35% in size
Procedure, shortened: as §1

[17] = Quantitative High-Throughput drug screen in 47 multiple myeloma cell lines against the NCATS MIPE library collection: KMS26_JCRB cell viability assay (AID 1918975); also: nearly all actives have a fitted effect of over 45% in size;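 as to viability (% of DMSO): 100% = DMSO-treated wells and 0% = wells with media only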
Procedure, shortened: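 Steps: seed 500 cells per well; pin-transfer MIPE 4.0 library; incubate 48 h at 37C, 5% CO2, humidified; add CellTiter-Glo, 5 min room temperature; read luminescence.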

[18] = Quantitative High-Throughput drug screen in 47 multiple myeloma cell lines against the NCATS MIPE library collection: L363_DSMZ cell viability assay (AID 1918984); details: L363 myeloma viability, CellTiter-Glo ATP luminescence, 48 h; viability (% of control): at 45.8 µM (top of the series); also: nearly all actives have a fitted effect of over 40% in size
Procedure, shortened: as §1
Potency is read from the fitted curve at half-maximal effect.

Cc1cc(NC(=O)Nc2ccc(N(C)C)cc2)c2cc(F)cc(F)c2n1
active: Potency [1] 1.66 µM | Potency [2] 20.9 µM | Potency [3] 23.5 µM | Potency [4] 16.6 µM
inactive: Potency [5] | Potency [6] | Potency [7] | Potency [8]

CC1(C)C(N(O)C(=O)Nc2ccc(Cl)cc2)N(c2ccc(Cl)cc2)C(=O)N1CC(=O)NN=CC=Cc1ccc([N+](=O)[O-])o1 (stereo not drawn)
active: Potency [2] 14.8 µM | Potency [3] 3.72 µM | Potency [9] 7.43 µM | Potency [10] 8.33 µM | Potency [4] 9.35 µM | Potency [11] 5.26 µM | Potency [12] 16.6 µM | Potency [5] 8.33 µM | Potency [13] 7.43 µM | Potency [14] 5.9 µM | Potency [15] 7.43 µM | Potency [16] 13.2 µM | Potency [8] 10.5 µM
inactive: Potency [1]

CNC(=O)c1ccc2c(C(=Nc3cccc(CN(C)C)c3)c3ccccc3)c(O)[nH]c2c1
active: Potency [1] 18.7 µM | Potency [17] 0.662 µM | Potency [9] 14.8 µM | Potency [5] 4.18 µM | Potency [18] 4.18 µM | Potency [14] 5.9 µM | Potency [6] 18.7 µM | Potency [8] 16.6 µM
inactive: Potency [12]

CC=C(C(=CC)c1ccc(O)cc1)c1ccc(O)cc1
active: Potency [1] 16.6 µM | Potency [2] 16.6 µM | Potency [4] 11.8 µM | Potency [18] 13.2 µM | Potency [15] 16.6 µM | Potency [8] 18.7 µM
inactive: Potency [3] | Potency [9] | Potency [10] | Potency [5]

CNC1[C@H](O)C(O[C@@H]2C(O)C(O[C@H]3O[C@H]([C@@H](C)NC)CC[C@H]3N)[C@@H](N)C[C@H]2N)OC[C@]1(C)O (stereo partly drawn)
inactive: Potency [1] | Potency [17] | Potency [3] | Potency [9] | Potency [10] | Potency [11] | Potency [12] | Potency [13] | Potency [14] | Potency [15] | viability [16] 103% | Potency [8]

Cc1cc2c(cc1C1(c3ccc(C(=O)O)cn3)CC1)C(C)(C)CCC2(C)C
active: Potency [17] 14.8 µM | Potency [10] 0.0015 µM | Potency [11] 6.62 µM
inactive: Potency [1] | Potency [4] | Potency [18]

CCC(c1ccc(O)cc1)C(CC)c1ccc(O)cc1 (stereo not drawn)
inactive: Potency [1] | Potency [9] | Potency [18]
active: Potency [17] 3.72 µM | Potency [4] 4.69 µM | Potency [15] 3.32 µM | Potency [7] 3.32 µM | Potency [8] 0.833 µM

CC[C@H](CC#N)OC(=O)N[C@@H](C)c1cccc(NC(=O)Nc2ccc(-c3cnco3)c(OC)c2)c1
active: Potency [1] 14.8 µM | Potency [17] 20.9 µM | Potency [2] 20.9 µM | Potency [4] 1.18 µM | Potency [5] 1.18 µM | Potency [18] 18.7 µM | Potency [14] 3.72 µM | Potency [15] 3.72 µM | Potency [6] 13.2 µM | Potency [16] 1.18 µM | Potency [7] 1.48 µM | Potency [8] 2.96 µM

O=C(O)c1nc(=O)[nH]c(=O)[nH]1
inactive: Potency [1] | Potency [17] | Potency [4] | Potency [11] | Potency [18] | Potency [13] | Potency [14] | Potency [6] | Potency [7]
active: Potency [5] 11.5 µM

C=C1c2cccc(O)c2C(O)=C2C(=O)[C@@]3(O)C(O)=C(C(N)=O)C(=O)[C@@H](N(C)C)[C@@H]3[C@@H](O)[C@H]12
active: Potency [17] 4.69 µM | Potency [11] 20.9 µM | Potency [12] 23.5 µM | Potency [14] 9.35 µM | Potency [15] 18.7 µM | Potency [6] 23.5 µM
inactive: Potency [1] | Potency [9] | Potency [10] | Potency [18]

Nc1ccn([C@@H]2O[C@H](CO)[C@@H](O)[C@H]2O)c(=O)n1
active: Potency [11] 0.0526 µM
inactive: Potency [1] | Potency [17] | Potency [3] | Potency [9] | Potency [12] | Potency [5] | Potency [18] | Potency [15] | viability [16] 113%

CCc1cc(-c2n[nH]c(C)c2-c2ccc3c(c2)OCCO3)c(O)cc1O
active: Potency [1] 5.26 µM | Potency [17] 5.26 µM | Potency [3] 2.64 µM | Potency [9] 8.33 µM | Potency [4] 8.33 µM | Potency [11] 6.62 µM | Potency [5] 4.18 µM | Potency [18] 0.148 µM | Potency [13] 3.32 µM | Potency [14] 1.66 µM | Potency [15] 3.72 µM | Potency [6] 6.62 µM | Potency [7] 7.43 µM | Potency [8] 9.35 µM

CON(C)C(=O)N1N=C(c2cc(F)ccc2F)S[C@]1(CCCN)c1ccccc1
inactive: Potency [17] | Potency [3] | Potency [9] | Potency [10] | Potency [4] | Potency [12] | Potency [5] | Potency [13] | Potency [14] | Potency [15] | viability [16] 61.2%
active: Potency [1] 0.001 µM

O=C1CCCC(=O)C1C(=O)c1ccc(C(F)(F)F)cc1[N+](=O)[O-]
inactive: Potency [1] | Potency [9] | Potency [10] | Potency [11] | Potency [12] | Potency [5] | Potency [18] | Potency [14] | Potency [6] | Potency [8]
active: Potency [4] 18.7 µM | Potency [7] 20.9 µM

CCNC(=O)CCCC=CC[C@@H]1[C@H](C=CC(O)CCc2ccccc2)[C@@H](O)C[C@@H]1O (stereo partly drawn)
inactive: Potency [1] | Potency [9] | Potency [10] | Potency [12] | Potency [5] | Potency [18] | Potency [7] | Potency [8]
active: Potency [4] 5.9 µM | Potency [11] 26.4 µM | Potency [15] 26.4 µM
